Source: PubChem BioAssay AID1645838 (ICCB-Longwood Screening Facility, Harvard Medical School, 2021)
Several values for one entry are separate records, joined by “and”; a condition that tells them apart may be missing. Equal values may be shown once. About 100 (5%) of roughly 2,000 compounds were called active. No stated cut-off is given here; in the data, active means z-score above about 2; inactive means the rest. What follows is part of a selection rich in actives, with near analogues and random picks from the rest. More than one record can exist for a structure, and the calls need not agree.

Assay: supercomplex reporter luminescence per Hoechst cell count – Hoechst nuclei count (AID 1645838);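 further: control cybrid cells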;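 on z-score: higher means more mitochondrial supercomplex formation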
Conditions: Cells, luminescence/Hoechst cell count ratio; for z-score: stronger effect = higher value; for cell count: measured here: cell number, Hoechst nuclei count
[1] = library stock concentration (final well concentration not given) 80 uM
[2] = library stock concentration (final well concentration not given) 400 uM
[3] = library stock concentration (final well concentration not given) 46 uM
[4] = library stock concentration (final well concentration not given) 278 uM
[5] = library stock concentration (final well concentration not given) 1.67 mM
[6] = library stock concentration (final well concentration not given) 10 mM
[7] = library stock concentration (final well concentration not given) 2 mM

COC1C(N(C)C(=O)c2ccccc2)C[C@@H]2O[C@]1(C)n1c3ccccc3c3c4c(c5c6ccccc6n2c5c31)C(=O)NC4 (some centres not stated)
outcome (library stock 2 mM): inactive; censored for cell count
outcome (library stock 10 mM): inactive; censored for cell count
z-score [1]: 0.298 (inactive)
z-score [2]: 1.12 (inactive)
cell count [1]: 5280
cell count [2]: 4120

CCOC(=O)c1c(Cc2cccc(Cl)c2)[nH]c2c1cc(O)c1ccccc12
z-score: 0.267 (inactive)
cell count: 5070

CCCCC(C)(O)C/C=C/[C@H]1[C@H](O)CC(=O)[C@H]1CCCCCCC(=O)OC (some centres not stated)
z-score: -0.356 (inactive)
cell count: 5650

CC(C)NCC(O)c1ccc(O)c(O)c1 (configuration not stated)
z-score [3]: 0.406 (inactive)
z-score [4]: 0.956 (inactive)
z-score [5]: 0.578 (inactive)
z-score [6]: 1.22 (inactive)
cell count [3]: 6420
cell count [4]: 6030
cell count [5]: 6690
cell count [6]: 6300

NC(=O)c1cccc(-c2cccc(OC(=O)NCCCCCCc3ccccc3)c2)c1
z-score: 0.191 (inactive)
cell count: 4760

OCc1cc(C(O)CNCCCCCCOCCCCc2ccccc2)ccc1O (configuration not stated)
z-score [1]: 1.97 (active)
z-score [2]: 1.87 (inactive)
z-score [7]: 1.36 (inactive)
z-score [6]: 1.79 (inactive)
cell count [1]: 4600
cell count [2]: 4730
cell count [7]: 4660
cell count [6]: 3230

COc1cc(C2c3cc4c(cc3C(O)[C@H]3COC(=O)[C@@H]23)OCO4)cc(OC)c1OC (some centres not stated)
outcome (library stock 2 mM): inactive; censored for cell count
outcome (library stock 10 mM): inactive; censored for cell count
z-score [1]: -0.602 (inactive)
z-score [2]: -0.324 (inactive)
cell count [1]: 5600
cell count [2]: 3990

O=C(O)CCC/C=C\C[C@@H]1[C@@H](/C=C/C(=O)CCc2ccccc2)[C@H](O)C[C@@H]1O
z-score: 0.328 (inactive)
cell count: 4980

CCCCC[C@H](O)/C=C/[C@H]1C=CC(=O)[C@@H]1C/C=C\CCCC(=O)O
z-score: 0.972 (inactive)
cell count: 5050

Oc1ccc(C=NN(Cc2ccccc2)Cc2ccccc2)cc1
z-score [1]: 0.58 (inactive)
z-score [2]: 0.621 (inactive)
z-score [7]: 0.515 (inactive)
z-score [6]: 1.23 (inactive)
cell count [1]: 4430
cell count [2]: 4410
cell count [7]: 3940
cell count [6]: 3600

CC1(C)OC2CO[C@@]3(COS(N)(=O)=O)OC(C)(C)OC3C2O1 (some centres not stated)
z-score [1]: 0.166 (inactive)
z-score [2]: 0.0797 (inactive)
z-score [7]: 0.165 (inactive)
z-score [6]: -0.169 (inactive)
cell count [1]: 6240
cell count [2]: 6200
cell count [7]: 5750
cell count [6]: 5940

CCCCCCCCCCCCCCCCC(=O)NCCO
z-score: 0.812 (inactive)
cell count: 5880

CC(N)c1ccc(C(=O)Nc2ccnc3[nH]ccc23)cc1 (configuration not stated)
z-score [1]: 0.0935 (inactive)
z-score [2]: -0.0384 (inactive)
z-score [7]: -0.229 (inactive)
z-score [6]: 0.129 (inactive)
cell count [1]: 5400
cell count [2]: 5420
cell count [7]: 5670
cell count [6]: 3470

O=C(Cc1cccc(OC(F)(F)F)c1)Nc1ccc(CCCCc2nnc(NC(=O)Cc3ccccn3)s2)nn1
z-score [3]: 1.3 (inactive)
z-score [4]: 3.8 (active)
z-score [5]: 4.04 (active)
z-score [6]: 4.54 (active)
cell count [3]: 5940
cell count [4]: 4200
cell count [5]: 4190
cell count [6]: 3940

NC(=O)c1cnc(NC2CCCCC2N)nc1Nc1cccc(-n2nccn2)c1 (configuration not stated)
z-score [1]: -0.155 (inactive)
z-score [2]: -0.103 (inactive)
z-score [7]: 0.129 (inactive)
z-score [6]: 0.743 (inactive)
cell count [1]: 5260
cell count [2]: 4840
cell count [7]: 5390
cell count [6]: 3000

CCCC[C@H](C)C[C@H](O)/C=C/[C@H]1[C@H](O)CC(=O)[C@@H]1CCCCC(CC(=O)O)OC (some centres not stated)
z-score: -0.235 (inactive)
cell count: 5180

CC(C)OC(=O)N1CCC(Oc2ncnc3c2cnn3-c2ccc(S(C)(=O)=O)cc2F)CC1
z-score [3]: -0.707 (inactive)
z-score [4]: -0.537 (inactive)
z-score [5]: -0.462 (inactive)
z-score [6]: -0.531 (inactive)
cell count [3]: 7670
cell count [4]: 7400
cell count [5]: 7330
cell count [6]: 7200

CCCCC/C=C\C/C=C\CCCCCCCC(=O)O[C@H](COC(=O)CCCCCCCCCCCCCCC)COP(=O)(O)OCCN
z-score: -0.42 (inactive)
cell count: 5090

CC(C)(C)OC(=O)Nc1ccc(-c2cc(C(=O)NCCCCCCC(=O)NO)no2)cc1
z-score: 4.81 (active)
cell count: 3910

CC(C)(C)CC1NC(C(=O)NC2CCC(O)CC2)C(c2cccc(Cl)c2F)[C@]12C(=O)Nc1cc(Cl)ccc12 (some centres not stated)
z-score [3]: -0.637 (inactive)
z-score [4]: -0.742 (inactive)
z-score [5]: -0.98 (inactive)
z-score [6]: -1.86 (inactive)
cell count [3]: 7790
cell count [4]: 7430
cell count [5]: 8360
cell count [6]: 7510

CC(C)(C)C(O)C=Cc1ccc2c(c1)OCO2 (configuration not stated)
z-score [1]: 0.0878 (inactive)
z-score [2]: 0.509 (inactive)
z-score [7]: 0.124 (inactive)
z-score [6]: 0.138 (inactive)
cell count [1]: 5100
cell count [2]: 4800
cell count [7]: 5050
cell count [6]: 5260

CN1CCN(CCOc2cc(OC3CCOCC3)c3c(Nc4c(Cl)ccc5c4OCO5)ncnc3c2)CC1
outcome (library stock 10 mM): inactive; censored for cell count
z-score [1]: 0.0594 (inactive) and -0.195 (inactive)
z-score [2]: 0.376 (inactive) and 0.19 (inactive)
z-score [7]: 1.62 (inactive) and 2.74 (active)
cell count [1]: 4300 and 6110
cell count [2]: 4050 and 5610
cell count [7]: 3190 and 3140

O=C1C(c2ccccc2)N(c2ccc(Br)cc2)C(=O)N1c1ccc(Br)cc1 (configuration not stated)
z-score: -0.397 (inactive)
cell count: 4960

CC#CCC(C)C(O)C=CC1C(O)C[C@@H]2CC(=CCCCC(=O)O)C[C@@H]12 (some centres not stated)
z-score [1]: -0.0626 (inactive)
z-score [2]: -0.295 (inactive)
z-score [7]: 0.193 (inactive)
z-score [6]: 0.43 (inactive)
cell count [1]: 5530
cell count [2]: 5750
cell count [7]: 5230
cell count [6]: 4650
